20 compounds from PubChem BioAssay (NCI) can be followed below.

About 83,000 compounds went through this panel and 20% of them were active in at least one assay; those are over-represented in the sample as a whole.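 Growth was measured after 48 h exposure to one concentration of compound in 96-well plates. Values under 10 count as active.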 A number with no mark means an inactive call. Activity calls are given as the source filed them.

Test systems include NCI-H23 lung; NCI-H226 lung; NCI-H322M lung; HOP-62 NSCLC; NCI-H460 lung; NCI-H522 lung; A549/ATCC NSCLC; 786-0 renal; COLO 205 colon.
What all share (assay): NCI-60 one-dose screen, 48 h (100 = growth as untreated, 0 = no growth, -100 = all killed)
Settings in all cases: 10 µM unless noted

For the compound `CC(=O)/C=C/c1cccc2c1C(=O)NC(C)(c1cc3cc(Br)ccc3oc1=O)N2` (stereo not given), the growth is 17.9% in the test on NCI-H23 lung; 34.3% with NCI-H226 lung; 52.5% in the test with NCI-H322M lung; 50% with HOP-62 NSCLC; 51.9% with NCI-H460 lung; 26.8% in the test on NCI-H522 lung. Further, the growth was 55.1% with A549/ATCC NSCLC, 33.2% with 786-0 renal and 79.6% in the test on COLO 205 colon.
As for `COc1ccc(/C=C2\C(=N)N=C(SCc3nc4ccccc4[nH]3)NC2=O)cc1`, the growth in the test on NCI-H23 lung was 100%; with NCI-H226 lung it was 98.1%; in the test with NCI-H322M lung, 110%; in the test on HOP-62 NSCLC it was 105%; in the test on NCI-H460 lung it was 105%; in the test with NCI-H522 lung, 103%. The growth in the test with A549/ATCC NSCLC was 112%; with 786-0 renal it was 114%; with COLO 205 colon, 122%.
Take `CCCSc1nc(Nc2ccc(S(N)(=O)=O)cc2)c(C#N)c(-c2ccc(Cl)cc2)n1`: the growth in the test on NCI-H23 lung was 31.4%; with NCI-H226 lung, -2.08% (active); with NCI-H322M lung it was 21.9%; in the test on HOP-62 NSCLC, -2.6% (active); in the test on NCI-H460 lung, 28.6%; in the test on NCI-H522 lung it was 16.6%. Moreover, the growth with A549/ATCC NSCLC is 16.3%; in the test with 786-0 renal it was -69.7% (active); in the test with COLO 205 colon it was 46.8%.
For the compound `Cc1occc1C(=O)NN1C(=O)/C(=C/C=C/c2ccc([N+](=O)[O-])o2)SC1=S`, the growth in the test on NCI-H23 lung is -84.1% (active); with NCI-H226 lung, -18.3% (active); in the test with NCI-H322M lung it was 66.8%; with HOP-62 NSCLC it was -9.58% (active); in the test with NCI-H460 lung, -51.6% (active); in the test on NCI-H522 lung it was -91.5% (active). For the same compound, the growth was 6.62% (active) in the test with A549/ATCC NSCLC, -69.7% (active) in the test on 786-0 renal and -75.3% (active) with COLO 205 colon.
For the compound `C=C1CCC2C3(C)COC(c4ccccc4)OC3CCC2(C)C1CC(NCc1ccccc1)C1=CCOC1=O` (stereo not given), the growth in the test on NCI-H23 lung is 80.8%; in the test with NCI-H226 lung, 63.6%; in the test on NCI-H322M lung, 90.8%; in the test with HOP-62 NSCLC it was 85.1%; in the test on NCI-H460 lung, 97%; in the test with NCI-H522 lung it was 77.6%. The values for the growth in the test with A549/ATCC NSCLC, in the test on 786-0 renal and with COLO 205 colon were 75.9%, 79.3% and 88.3%, respectively.
Consider `CCCCSc1nc(Nc2ccc(S(N)(=O)=O)cc2)c(C#N)c(-c2cc(OC)c(OC)c(OC)c2)n1`, for which the growth was 82.9% in the test on NCI-H23 lung; 59.3% in the test on NCI-H226 lung; 75.1% in the test with NCI-H322M lung; 81.4% in the test with HOP-62 NSCLC; 35.9% in the test with NCI-H460 lung; 63.2% with NCI-H522 lung. The growth with A549/ATCC NSCLC is 32.2%; in the test with 786-0 renal, 57.1%; in the test with COLO 205 colon, 39.8%.
For `O=C(C1=CNC(=S)NC1c1ccc(O)cc1)c1cc2ccccc2oc1=O` (stereo not given), the growth in the test on NCI-H23 lung is 102%; in the test on NCI-H226 lung, 95.7%; in the test with NCI-H322M lung, 106%; with HOP-62 NSCLC, 91.4%; in the test with NCI-H460 lung, 108%; in the test on NCI-H522 lung, 90%. Further, the values for the growth in the test with A549/ATCC NSCLC, in the test on 786-0 renal and with COLO 205 colon were 101%, 109% and 102%, respectively.
Take `CN(C)c1nc(NCCNS(=O)(=O)c2ccc(C(=O)/C=C/c3ccc(C(F)(F)F)cc3)cc2)nc(Nc2ccc(F)cc2)n1`: the growth is -5.94% (active) in the test on NCI-H23 lung; -48.9% (active) in the test on NCI-H226 lung; 27.7% in the test on NCI-H322M lung; 68.7% in the test with HOP-62 NSCLC; -19.6% (active) with NCI-H460 lung; -79.7% (active) in the test on NCI-H522 lung. Moreover, the growth in the test on A549/ATCC NSCLC was 10.1%; with 786-0 renal, -75.7% (active); with COLO 205 colon, -47.5% (active).
On to `COc1cc(/C=C2\C(=N)N=C(SCc3nc4ccccc4[nH]3)NC2=O)ccc1O`, for which the growth in the test on NCI-H23 lung was 96.8%; in the test with NCI-H226 lung, 92.8%; with NCI-H322M lung, 103%; with HOP-62 NSCLC it was 101%; with NCI-H460 lung it was 102%; in the test on NCI-H522 lung it was 99.2%. Moreover, the growth in the test with A549/ATCC NSCLC is 110%; with 786-0 renal it was 109%; with COLO 205 colon it was 110%.
Regarding `CN(C)c1nc(NCCNS(=O)(=O)c2ccc(C3=Nc4c(N)nc(N)nc4NC(c4ccc(F)cc4)C3)cc2)nc(Nc2ccc(F)cc2)n1` (stereo not given), the growth is 64.5% with NCI-H23 lung; 53% in the test with NCI-H226 lung; 63.3% with NCI-H322M lung; 72.4% in the test with HOP-62 NSCLC; 21.7% in the test with NCI-H460 lung; 42.1% with NCI-H522 lung. The growth in the test with A549/ATCC NSCLC was 66.3%; in the test with 786-0 renal it was 30.2%; in the test on COLO 205 colon it was 37.9%.
For `O=C(Cn1c(/C=C/c2ccccc2)nc2ccccc2c1=O)Nc1ccc(Cl)cc1`, the growth was 59.8% in the test on NCI-H23 lung; 30.2% in the test on NCI-H226 lung; 74.8% in the test on NCI-H322M lung; 57.9% with HOP-62 NSCLC; 38.7% in the test on NCI-H460 lung; 76.7% with NCI-H522 lung. Further, the growth with A549/ATCC NSCLC is 33.8%; in the test with 786-0 renal, -48.9% (active); with COLO 205 colon, 78.4%.
For `COc1ccc(-c2ccnc(SCc3cc4cc(OC)ccc4[nH]c3=O)n2)cc1`, the growth in the test on NCI-H23 lung was 25.8%; with NCI-H226 lung, 39.4%; with NCI-H322M lung, 48.1%; in the test with HOP-62 NSCLC, 34.7%; with NCI-H460 lung, 14.9%; in the test with NCI-H522 lung, 11.8%. For the same compound, the values for the growth with A549/ATCC NSCLC, with 786-0 renal and in the test on COLO 205 colon were 20.2%, 44.1% and 15.7%, respectively.
For the compound `COc1ccc(/C=C/c2nc3ccccc3c(=O)n2CC(=O)Nc2ccc(OC)cc2)cc1`, the growth in the test with NCI-H23 lung is 53.9%; in the test on NCI-H226 lung, 61.1%; in the test with NCI-H322M lung, 83.3%; in the test on HOP-62 NSCLC, 51.7%; in the test with NCI-H460 lung, 50.8%; in the test with NCI-H522 lung it was 70.3%. Also, the growth with A549/ATCC NSCLC is 46.9%; with 786-0 renal, -12.7% (active); with COLO 205 colon it was 87.8%.
For `CCOC(=O)c1ccc(Nc2nc(NN)nc(-c3ccc(OC)cc3)c2C#N)cc1`, the growth with NCI-H23 lung was 115%; in the test on NCI-H226 lung, 112%; with NCI-H322M lung, 123%; in the test on HOP-62 NSCLC, 109%; in the test with NCI-H460 lung, 109%; with NCI-H522 lung it was 103%. Moreover, the growth in the test with A549/ATCC NSCLC is 105%; in the test with 786-0 renal, 99.3%; in the test with COLO 205 colon, 116%.
Take `COc1c(F)ccc(C(=O)Nc2ccc3nc(NC(=O)C4CCCN(S(=O)(=O)C5CC5)C4)sc3c2)c1F` (stereo not given): the growth is 31.5% with NCI-H23 lung; 34.8% with NCI-H226 lung; 65.2% in the test on NCI-H322M lung; 68.4% in the test with HOP-62 NSCLC; 48.5% with NCI-H460 lung; 40.7% in the test on NCI-H522 lung. In addition, the growth is 54% in the test with A549/ATCC NSCLC, 31.1% in the test on 786-0 renal and 32.4% in the test on COLO 205 colon.
For `Cc1cc2nc3c4ccccc4n(CC4=NCCN4)c3nc2cc1C`, the growth was -56% (active) in the test on NCI-H23 lung; 23.9% with NCI-H226 lung; 22.3% in the test with NCI-H322M lung; -72.5% (active) with HOP-62 NSCLC; -84.1% (active) in the test with NCI-H460 lung; 2.32% (active) with NCI-H522 lung. Further, the growth in the test with A549/ATCC NSCLC is -85.2% (active); in the test with 786-0 renal, -97% (active); in the test on COLO 205 colon, 43.8%.
On to `COc1c(F)ccc(C(=O)Nc2ccc3nc(NC(=O)C4CCCN(S(=O)(=O)c5ccc(Br)s5)C4)sc3c2)c1F` (stereo not given), for which the growth in the test with NCI-H23 lung was 82.7%; in the test on NCI-H226 lung it was 75.1%; with NCI-H322M lung, 97.9%; with HOP-62 NSCLC, 104%; in the test with NCI-H460 lung, 86.5%; in the test with NCI-H522 lung it was 74.2%. For the same compound, the growth is 79.7% in the test on A549/ATCC NSCLC, 61.5% in the test with 786-0 renal and 101% with COLO 205 colon.
For the compound `CC(C)C(C(=O)O)n1c(O)c(/C=C2/C=c3cc4c(cc3=NC2=O)OCO4)sc1=S` (stereo not given), the growth in the test on NCI-H23 lung is 98.4%; with NCI-H226 lung, 101%; in the test with NCI-H322M lung, 103%; in the test with HOP-62 NSCLC, 115%; in the test with NCI-H460 lung, 114%; in the test with NCI-H522 lung it was 99.4%. Moreover, the growth was 110% with A549/ATCC NSCLC, 105% with 786-0 renal and 115% in the test with COLO 205 colon.
In the case of `Cc1ccc(-c2nc(Nc3ccccc3S(N)(=O)=O)c3ccccc3n2)cc1`, the growth in the test with NCI-H23 lung was 68.2%; in the test on NCI-H226 lung, 59.1%; in the test on NCI-H322M lung it was 80.2%; in the test with HOP-62 NSCLC, 86.8%; in the test with NCI-H460 lung it was 70.2%; in the test on NCI-H522 lung, 81.4%. Moreover, the results for the growth in the test with A549/ATCC NSCLC, in the test with 786-0 renal and in the test on COLO 205 colon were 71%, 32.1% and 98.7%, respectively.
As for `CCCCSc1nc(Nc2ccc(S(N)(=O)=O)cc2)c(C#N)c(-c2ccc(Cl)cc2)n1`, the growth in the test with NCI-H23 lung is 26.1%; with NCI-H226 lung, 12.8%; in the test on NCI-H322M lung it was 73.8%; in the test on HOP-62 NSCLC it was 10.6%; in the test with NCI-H460 lung, 7.9% (active); in the test with NCI-H522 lung, 63.8%. Further, the results for the growth in the test with A549/ATCC NSCLC, in the test on 786-0 renal and with COLO 205 colon were 1.68% (active), 23% and 55.2%, respectively.
